The values below come from the OligoGym collection.
Also: reference of the scale not given here.

The target in one assay is FAM55C. Put plainly: pooled miR-30 sensor sort-seq; sequence = guide strand. To be noted: shRNA.
As for TTAGTTTCTTTTATTCTCCTGG, the sensor-assay potency score (higher = more potent) came out at 0.337.

As for TTTCTTTGTAAGCACTCTGTAA, the sensor-assay potency score (higher = more potent) was -0.921.

The sequence TAAGCTACAAACACTCTACTAC had a sensor-assay potency score (higher = more potent) of 0.449.

Consider TTTATCTTCCTGTAAGCGCTGA, for which the sensor-assay potency score (higher = more potent) turned out to be 0.412.

TATAATATCGTAGCATTCTTTA: the sensor-assay potency score (higher = more potent) is -1.01.

Turning to TTACACAAAAGTCAATTCCTAA, the sensor-assay potency score (higher = more potent) was -0.448.

TTAAACTCCACTAAATCTGGAA: the sensor-assay potency score (higher = more potent) is -0.0245.

The sequence AAACACTCTACTACCAACCAAA had a sensor-assay potency score (higher = more potent) of -0.932.

Turning to TTCAAGATGACAAAGTAGCTGG, the sensor-assay potency score (higher = more potent) was 0.358.

In turn, TTGAGATAGTTCTAGACTGTTA showed a sensor-assay potency score (higher = more potent) of -0.125.

In turn, TTTGGTTTGAAGCAGAACCAGG gave a sensor-assay potency score (higher = more potent) of -1.09.

In turn, TAGTTTCAGAAATTCTTCCTGA showed a sensor-assay potency score (higher = more potent) of 0.381.

The target of a further assay is FAM57A. Described as above. The settings on record: shRNA.
TTTAGCTGAATCAGAACCCTGC displayed a sensor-assay potency score (higher = more potent) of 0.947.

With ATCATCACGCAGTCGGTGCGGC, the sensor-assay potency score (higher = more potent) is -0.575.

With ATCACGTCGTCGCAGGAGCGAA, the sensor-assay potency score (higher = more potent) was -1.8.

TTTCGACTTAGGAAGTTTCGAA displayed a sensor-assay potency score (higher = more potent) of -0.112.

Regarding TGATGTGTGATCATGAGGCGGT, the sensor-assay potency score (higher = more potent) is 0.245.

TTCGACTTAGGAAGTTTCGAAG: the sensor-assay potency score (higher = more potent) is -0.637.

On to TAGGACCAGTACATGAAGGGGA, for which the sensor-assay potency score (higher = more potent) stood at 0.407.

In turn, TTGGAGCAGGCTTAGTCCCTGC showed a sensor-assay potency score (higher = more potent) of -0.863.

With TTGCAGTAGAATGGGATGCTGA, the sensor-assay potency score (higher = more potent) was -0.668.

In the case of TGCACCGAGGAAACCAGCCTGG, the sensor-assay potency score (higher = more potent) was -1.21.

Turning to TTGGGGAGTGTCAAAGAGCCGG, the sensor-assay potency score (higher = more potent) is -1.25.

In the case of TAGGAAGTTTCGAAGAGTGAGG, the sensor-assay potency score (higher = more potent) was -0.893.

A further assay concerns the target FAM58A. The assay is described as above. To be noted: shRNA.
ATCGATTTCATGACTTTCCTTT had a sensor-assay potency score (higher = more potent) of 0.417.

TAGGGATTCAGTCTCATCGATT displayed a sensor-assay potency score (higher = more potent) of -1.22.

As to TTGAAGACATGGCAATCAGGTA, the sensor-assay potency score (higher = more potent) is -0.548.

In turn, TTGGTCTCGCAAAAGAACTTAT registered a sensor-assay potency score (higher = more potent) of -0.839.

The sequence TTGTAGTCAAAGTCCTCTCAAA had a sensor-assay potency score (higher = more potent) of -0.91.

For the sequence TTGGGTTAAAGTACCTGTTGGA, the sensor-assay potency score (higher = more potent) was found to be 0.579.

TTGATGATGTCACGAGTCCGCA: the sensor-assay potency score (higher = more potent) was -0.773.

In the case of TCTCGCAAAAGAACTTATGGTA, the sensor-assay potency score (higher = more potent) is -0.0793.

As for TATGGTAAATGGTGCAAGCAGT, the sensor-assay potency score (higher = more potent) was -0.754.

Sequence TAGTGGAGCAGGTACTTGTGTG displayed a sensor-assay potency score (higher = more potent) of -1.12.

TTGGACACATTGATGATGTCAC came in with a sensor-assay potency score (higher = more potent) of -0.0439.

ATTGATGATGTCACGAGTCCGC registered a sensor-assay potency score (higher = more potent) of -0.413.
